Screens as filed in PubChem.
An excerpt weighted towards active compounds, which were near 18% of everything screened.
TDP1 block – blocks human tyrosyl-DNA phosphodiesterase 1; Q9NUW8; recombinant TDP1, AlphaScreen DNA substrate cleavage; Potency, µM (series often up to 130 µM), without a hit: top-dose activity change, negative = inhibition, actives largely listed as inhibitors; 0.28% of 350,000 active; AID 485290; also: potency is read from the fitted curve at half-maximal effect; % is scaled to controls: 0 for no effect and ±100 for the full control effect; nearly all actives have a fitted effect of over 40% in size
Target sequence (Q9NUW8 whole entry, looked up): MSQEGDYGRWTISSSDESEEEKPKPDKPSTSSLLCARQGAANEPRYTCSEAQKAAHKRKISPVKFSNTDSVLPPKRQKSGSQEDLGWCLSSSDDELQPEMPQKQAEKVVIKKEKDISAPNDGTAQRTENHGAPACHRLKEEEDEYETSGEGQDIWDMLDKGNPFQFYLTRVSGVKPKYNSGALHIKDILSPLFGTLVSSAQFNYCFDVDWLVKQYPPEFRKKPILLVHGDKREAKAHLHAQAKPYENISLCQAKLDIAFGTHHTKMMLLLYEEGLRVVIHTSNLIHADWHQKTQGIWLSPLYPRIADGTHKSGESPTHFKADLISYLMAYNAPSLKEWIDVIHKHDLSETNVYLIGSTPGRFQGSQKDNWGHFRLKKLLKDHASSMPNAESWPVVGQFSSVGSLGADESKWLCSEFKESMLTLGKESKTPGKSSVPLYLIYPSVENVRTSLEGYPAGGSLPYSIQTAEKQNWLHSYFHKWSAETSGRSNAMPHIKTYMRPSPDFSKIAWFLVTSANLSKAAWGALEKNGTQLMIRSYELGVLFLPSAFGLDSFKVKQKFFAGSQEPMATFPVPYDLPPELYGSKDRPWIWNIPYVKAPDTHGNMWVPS
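Signal: AlphaScreen proximity between streptavidin donor and anti-FITC acceptor beads on intact substrate. Reaction: Tdp1 1 nM, substrate 15 nM final, 5 min RT after 15 min compound preincubation.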
TGFb SMAD3 inh – inhibitors of TGF-b signaling; HepG2 CAGA-GFP TGF-b/SMAD3 reporter, GFP fluorescence, 18 h; TGF-beta stimulated, 500 pg/mL final; AID 588855; Potency, µM (series often up to 46.1 µM), for inactives: at the top dose activity, negative = inhibition, usual class: inhibitors; 1.2% of 410,000 active; also: potency is read from the fitted curve at half-maximal effect; % is scaled to controls: 0 for no effect and ±100 for the full control effect; nearly all actives have a fitted effect of over 65% in size
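Using HEPG2 CAGA-GFP reporter cells at 1000 cells/well, we pinned test compounds, stimulated with recombinant TGF-beta (500 pg/mL final) and measured total well GFP after 18 h.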
HepG2 viability – HepG2 cytotoxicity, counter-screen for TGF-b inhibitors; 0.76% of 410,000 active; AID 588856; Potency, µM (highest dose often 46.1 µM), inactives show top-dose activity change, negative = cytotoxicity, most hits filed as cytotoxic; HepG2 CAGA-GFP viability, ATP luminescence, 18 h; also: potency is read from the fitted curve at half-maximal effect
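HepG2 CAGA-GFP cells (1000/well, DMEM with 1% FBS) received compound, then TGF-beta at 500 pg/mL final, and were incubated 18 hours at 37 degrees C. Viability was read by CellTiter-Glo luminescence. Media-only wells were set as complete cell-killing and DMSO as no toxicity.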
TDP1 cell noCPT – qHTS for Inhibitors of human tyrosyl-DNA phosphodiesterase 1 (TDP1): qHTS in cells in absence of CPT. AID 686978, 2013. Potency, µM (doses to about 46.2 µM), inactives show at the top dose activity change, negative = growth inhibition, hits mostly inhibitors. DT40 Tdp1-/- hTDP1 cells, no CPT, ATP luminescence, 48 h. 15% of 420,000 active; also: potency is read from the fitted curve at half-maximal effect; % is scaled to controls: 0 for no effect and ±100 for the full control effect; nearly all actives have a fitted effect of over 55% in size
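Camptothecin absent (DMSO only). Human TDP1-complemented DT40 knockout cells, 400 cells/well, 37 °C for minimum 48 hr; ATP measured via CellTiter-Glo, 30 min dark incubation, luminescence.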
IL1B secr inh – inflammasome signaling inhibition, IL-1 beta readout; THP-1 LPS/ATP IL-1B secretion, AlphaLISA, 16 h; active compounds read low; activity change, % at 57.5 µM; 4.7% of 360,000 active; in the data active = activity change below about -50%; inconclusive = mostly about -30% to -49%; also: % is scaled to controls: 0 for no effect and ±100 for the full control effect
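THP-1 cells pretreated 1 hr with compounds (up to 57.5 uM final), then stimulated with LPS (250 ng/mL final) plus ATP (1.25 mM final); secreted IL-1B measured by AlphaLISA after 16 hr, decreased signal indicating inhibition.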
TDP1 cell CPT – DT40-hTDP1 cell growth loss with CPT; 12% of 420,000 active; chicken DT40 Tdp1-/-;hTDP1 cells + 20 nM CPT, ATP luminescence, 48 h; Potency, µM (doses to about 46.2 µM), without a hit: at the top dose activity change, negative = growth inhibition, most hits filed as inhibitors; also: potency is read from the fitted curve at half-maximal effect; % is scaled to controls: 0 for no effect and ±100 for the full control effect; nearly all actives have a fitted effect of over 55% in size
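Chicken DT40 Tdp1-/- cells complemented with human TDP1, 400 cells/well, exposed to compounds plus 20 nM camptothecin for at least 48 h at 37 C; viability read as ATP content by CellTiter-Glo luminescence.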
An asterisk follows results filed as active; ? = inconclusive; . = no result shown; [ ] = remark or other dose. Unless noted, calls follow the shape of the dose curve; as a rule, active = well fitted curve in the direction sought with a large enough effect; inconclusive = small, poorly fitted or top-dose-only effect, or another doubt; inactive = no such curve, though single readings can be large; an effect the other way counts as inactive or inconclusive.

SMILES	TDP1 block	TGFb SMAD3 inh	HepG2 viability	TDP1 cell noCPT	IL1B secr inh	TDP1 cell CPT
Nc1nc(SCc2ccccc2)c2ncn(CCO)c2n1	.	6%	-1%	1%	6	1%
O=C(c1ccccc1)c1coc2c1C(=O)c1ccccc1C2=O	11%	?	10µM*	?	-28	?
Cn1nc(CC(=O)NCc2cccc3ccccc23)c2ccccc2c1=O	6%	3%	5%	9.2µM*	27	7.3µM*
CCOc1ccc(C(=O)CCC(=O)NN2CCCCC2)cc1	.	-1%	-7%	-2%	4	0%
O=C(COc1ccc(Br)cc1Cl)NC1CCCCC1	8%	?	-56%	?	-7	-12%
O=C(NCCc1ccccc1)C(=O)NCC(c1cccnc1)N1CCN(c2ccccc2)CC1 (configuration not stated)	4%	?	-11%	16µM*	.	21µM*
O=C(CCN1C(=O)/C(=C\c2ccccc2F)SC1=S)N1CCOCC1	.	-20%	-44%	0.73µM*	-2	?
CCN1CCN(c2ccc(S(=O)(=O)N3CCCCC3)cc2NC(=O)c2sccc2C)CC1	7%	0%	-30%	23µM*	-26	?
O=C(CSc1nnc(-c2ccccc2O)o1)Oc1ccc(OCc2ccccc2)cc1	1%	-4%	-4%	13µM*	17	13µM*
Cc1cc(C)cc(N(CC(=O)Nc2ccccc2)C2=NC3CS(=O)(=O)CC3S2)c1 (configuration not stated)	3%	-27%	-59%	?	-94*	?
ONC(=NCc1ccccc1)c1ccccc1	.	-13%	-3%	-15%	10	-3%
COc1nc(OC)nc(Oc2ccc(Cl)cc2[N+](=O)[O-])n1	3%	10%	-4%	-1%	-3	1%
CCOC(=O)C1=CCN(S(=O)(=O)c2ccc(C)cc2)C1c1cccc(Br)c1 (configuration not stated)	.	?	-19%	?	-18	16µM*
COc1ccc(CNC(=O)CCC(=O)N2CC3CCCN3c3ccccc32)c(OC)c1 (configuration not stated)	12%	?	-16%	21µM*	.	18µM*
CN(CCC#N)c1ccc(/C=C/c2ccnc3ccccc23)cc1	.	?	-37%	2µM*	.	0.79µM*
O=C(/C=C/c1ccc(Br)o1)NC(c1ccccc1)c1ccccc1	3%	-44%	-58%	?	?	9.2µM*
COc1cccc(-c2nnn(CC(=O)N(C3CCCCC3)C3CCS(=O)(=O)C3)n2)c1 (configuration not stated)	.	1%	14%	-24%	15	4%
CCOCCCNC(=S)Nc1ccc2nc3n(c(=O)c2c1)CCCCC3	5%	-4%	-5%	-25%	-64*	-18%
CC(C)C[C@H](N)c1cn([C@@H](CCCCN)C(=O)N2CCNCC2)nn1	4%	?	-49%	6.5µM*	?	8.2µM*
Cc1ccc(-c2csc3nc[nH]c(=S)c23)cc1C	8%	-29%	-32%	21µM*	-16	7.3µM*
CCOC(=O)C1(Cc2ccccc2C(F)(F)F)CCN(Cc2ccc(COC)o2)CC1	.	-28%	-19%	8.2µM*	?	9.2µM*
O=C(N/N=C/C=C/c1ccccc1)c1cc(C2CC2)[nH]n1	-3%	0%	-51%	-20%	-54*	7%
CCOC(=O)c1ccc(NC(=O)c2cnn(-c3ccc(C)cc3C)c2C2CCN(C(=O)OC(C)(C)C)CC2)cc1	0%	9%	0%	16µM*	.	?
O=C(N/N=C/c1ccccn1)c1ccc(Cl)cc1	3%[56.1 µM]	?	-26%	12µM*	-101*	12µM*
CNC(=O)/C(C#N)=C/c1c(N(Cc2ccccc2)Cc2ccccc2)nc2c(C)cccn2c1=O	5%	13µM*	6%	?	?	?
SMILES	TDP1 block	TGFb SMAD3 inh	HepG2 viability	TDP1 cell noCPT	IL1B secr inh	TDP1 cell CPT
CCCc1nc2ccccc2c(C(=O)OCC(=O)NC2CC2)c1CC	-4%	-4%	-3%	?	3	?
Cc1ccc(NC(=O)c2ccc(N3C(=O)C4CC=C(Cl)CC4C3=O)cc2)cc1 (configuration not stated)	1%	3%	3%	16µM*	8	?
CCn1c(=O)n(-c2ccc(C)c(F)c2)c(=O)c2sc3ccccc3c21	4%	1%	6%	?	.	-28%
O=C(Nc1ccc2oc(-c3cccnc3)nc2c1)c1cccnc1	0%	-1%	-1%	?	-9	-24%
O=C(Cc1cccs1)N1CCCC(c2nc3c(nnn3Cc3ccc(F)cc3)c(=O)[nH]2)C1 (configuration not stated)	5%	27%	-16%	1%	0	-25%
CC(=O)N1CC=CC1(CC(C)C)C(=O)NCc1ccc(C)o1 (configuration not stated)	2%	.	.	.	.	.
C=Cc1ccccn1	12%	.	.	.	.	.
Cc1cccc(OCCCC(=O)N2CCCCCC2)c1C	.	-9%	-31%	?	0	?
CCN(C(=O)CSc1nnnn1C)C1CCS(=O)(=O)C1 (configuration not stated)	2%	-11%	4%	-17%	9	-15%
COc1ccccc1CN=Cc1[nH]c2ccc(Br)c(Cl)c2c1O	3%	-22%	-12%	?	-2	?
Cc1ccc(C)c(Cn2cc(S(=O)(=O)c3ccc(Cl)cc3)c(=O)c3cc(F)ccc32)c1	-1%	18%	-1%	26µM*	.	?
COc1nc(-c2cccs2)cc(-c2ccc(C)cc2)c1C#N	.	1%	-23%	13µM*	35	10µM*
COC(=O)[C@@H]1CCCN1C(=O)CCc1nnc(CCc2c[nH]c3ccccc23)o1	-3%	-20%	-15%	?	-105*	?
